Assay outcomes deposited in PubChem BioAssay by The Scripps Research Institute Molecular Screening Center.
Compounds with a hit are over-represented: about 0.84% of the library has one in this group of screens.
PPARg SRC1 recr = PPARgamma agonists recruiting SRC-1 coactivator, primary screen, biochemical. Peroxisome proliferator-activated receptor gamma (Homo sapiens), P37231. PPARgamma-SRC-1 coactivator recruitment biochemical assay. activation, % at 8 µM. 200,000 compounds, 0.41% hits; in the data active = activation above about 19%;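 also: 0% = DMSO and 100% = reference agonist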
Target sequence (P37231 whole entry, looked up): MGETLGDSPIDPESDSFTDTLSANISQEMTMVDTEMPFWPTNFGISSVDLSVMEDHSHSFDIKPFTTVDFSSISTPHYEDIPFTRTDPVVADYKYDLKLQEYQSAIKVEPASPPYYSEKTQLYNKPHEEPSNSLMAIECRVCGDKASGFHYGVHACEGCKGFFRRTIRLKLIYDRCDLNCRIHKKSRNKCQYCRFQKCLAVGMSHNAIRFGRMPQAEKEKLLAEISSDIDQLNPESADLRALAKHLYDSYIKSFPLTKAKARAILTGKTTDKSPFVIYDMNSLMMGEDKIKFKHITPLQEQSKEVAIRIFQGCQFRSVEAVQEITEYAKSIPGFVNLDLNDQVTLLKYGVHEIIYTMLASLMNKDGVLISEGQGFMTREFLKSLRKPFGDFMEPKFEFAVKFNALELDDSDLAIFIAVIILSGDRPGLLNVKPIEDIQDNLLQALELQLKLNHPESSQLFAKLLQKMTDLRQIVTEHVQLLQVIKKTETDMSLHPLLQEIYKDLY
SRC1 TRFRET art = TR-FRET detection interference compounds, primary screen, artefact control for PPARgamma SRC-1 recruitment agonists, biochemical, TR-FRET emission ratio. TR-FRET detection artefact counter-screen; active compounds read high. TR-FRET ratio at 8 µM. 99,000 compounds, 0.34% hits. AID 1051, 2008; in the data active = TR-FRET ratio above about 2300
SRC2 TRFRET art = TR-FRET signal artefacts, primary screen, artefact control for PPARgamma SRC-2 agonist project, biochemical; TR-FRET artefact counter-screen; active compounds read high; TR-FRET ratio at 8 µM; 200,000 compounds, 0.4% hits
PPARg SRC-3 ag = PPARgamma agonists recruiting SRC-3 coactivator, primary screen, biochemical; biochemical PPARgamma/SRC-3 coactivator recruitment assay; 200,000 compounds, 0.26% hits; AID 731, 2007; Peroxisome proliferator-activated receptor gamma (Homo sapiens), P37231; activation, % at 8 µM; in the data active = activation above about 23%;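 also: 0% = DMSO and 100% = reference agonist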
SRC3 TRFRET art = TR-FRET detection interference compounds, artefact control for PPARgamma SRC-3 recruitment agonists, biochemical, TR-FRET ratio | TR-FRET artefact counter-screen, PPARgamma/SRC-3 format; active compounds read high | TR-FRET ratio at 8 µM | 99,000 compounds, 0.39% hits | AID 1048, 2008
PPARg SRC-2 ag = agonists of PPARg-SRC-2 recruitment, primary screen, biochemical, HTS | 200,000 compounds, 0.34% hits | PPARgamma LBD-SRC-2 recruitment | Peroxisome proliferator-activated receptor gamma (Homo sapiens), P37231 | activation, % at 8 µM | AID 1032, 2008; in the data active = activation above about 22%;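 also: 0% = vehicle and 100% = reference agonist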
Starred values were filed as active, the others as inactive; . = not tested or not shown. Rule as the data show it, unless noted: active = TR-FRET ratio above about 2000; inactive = the rest.

SMILES | PPARg SRC1 recr | SRC1 TRFRET art | SRC2 TRFRET art | PPARg SRC-3 ag | SRC3 TRFRET art | PPARg SRC-2 ag
O=C(CSc1ncnc2c1cnn2CCc1ccccc1)Nc1cccc(C(F)(F)F)c1 | -3.8 | . | 1380 | -3.0 | . | 3.8
Cc1cccc(N2CCN(C(=O)c3cc(C)oc3C)CC2C)c1 (centres undefined) | 13.5 | 2332* | 1709 | 1.3 | 1532 | -0.1
COc1cccc(CNC(=S)Nc2cc(OC)ccc2OC)c1 | -1.6 | 1775 | 1457 | 2.9 | 1491 | -2.7
CC(C)C(=O)NC(=S)Nc1ccc(S(=O)(=O)Nc2nccs2)cc1 | 4.3 | 2318* | 1735 | 4.5 | 1730 | 8.6
COc1ccc(-c2noc(Cc3ccccc3OC)n2)cc1 | 3.8 | . | 1718 | 25.7* | . | 6.8
CCc1cccc(C)c1NC(=S)N(CCCN1CCOCC1)Cc1cccnc1 | -1.8 | 1810 | 1718 | -1.4 | 1617 | 0.4
CCCC(=O)NC(Nc1cccc(C(F)(F)F)c1)C(Cl)(Cl)Cl (centres undefined) | 0.8 | . | 1704 | 3.4 | . | 2.5
COc1ccc(-n2c(SCCC#N)nnc2-c2cc(Cl)ccc2OC)cc1Cl | 10.3 | . | 2116* | 22.1 | . | 5.5
Nc1nc(-c2ccc(Cl)cc2)nnc1-c1ccc(Br)cc1 | 0.8 | 1858 | 1760 | 10.7 | 3281* | -2.2
Fc1ccccc1CSc1nc2ncc(Br)cc2[nH]1 | 3.3 | . | 1920 | 6.7 | . | 23.7*
O=C(c1cncs1)N1CCCC(CNS(=O)(=O)c2cccs2)C1 (centres undefined) | 4.3 | 1655 | 1713 | 4.5 | 1689 | 8.6
CC(/C=C/c1ccccc1)=N/NC(=O)c1cccc(Br)c1 | 2.9 | 1481 | 1498 | -0.1 | 1415 | 4.0
COc1ccc(C(C(=O)NC2CCCC2)N(C(=O)c2snc(-c3ccc(F)cc3)c2N)c2ccc(OC)cc2)cc1 (centres undefined) | 16.1 | . | 2223* | 16.8 | . | 14.5
COc1ccc(CC(=O)NCc2nnc(SCC(=O)Nc3cccc(F)c3)n2C)cc1 | 2.8 | 1764 | 1397 | -1.6 | 1574 | 38.2*
Nc1nc(C2CCCN2S(=O)(=O)c2ccc(Cl)cc2)cs1 (centres undefined) | 20.7* | . | 1686 | 5.3 | . | 7.2
COc1cccc(-c2csc(N3CCN(C(=S)Nc4ccccc4OC)CC3)n2)c1 | 4.4 | . | 2307* | 1.7 | . | 5.0
COc1ccc(NS(=O)(=O)c2ccc(N3CCOCC3)c(NC(=O)c3ccc(OC)cc3)c2)cc1 | 7.1 | 1747 | 1682 | 0.5 | 1564 | -1.4
Brc1ccc(-c2csc(N/N=C/c3ccco3)n2)cc1 | 3.4 | 1707 | 1757 | 1.3 | 1608 | 22.0*
O=C1CCCN1CCNC(=S)Nc1ccccc1 | 0.9 | . | 1426 | 11.1 | . | 0.1
c1ccc(-c2nnsc2-c2ncc[nH]2)cc1 | -5.1 | 1803 | 1496 | 0.7 | 1443 | 1.9
CCOC(=O)c1c(NC(=O)CSc2c[nH]c3ccccc23)sc2c1CCC2 | 4.7 | 1826 | 1481 | 0.6 | 4916* | -0.6
CCN(CC)CCN1C(=O)C(O)=C(C(=O)c2sc(C)nc2C)C1c1cccnc1 (centres undefined) | -12.7 | . | 1457 | 4.3 | . | 1.5
O=C(Cn1c(=O)c(=O)n(Cc2ccccc2)c2ccc(Cl)cc21)NCC1CCCO1 (centres undefined) | 3.2 | 1718 | 1576 | -3.6 | 1424 | -8.0
COc1ccc(OC)c(C(=O)COC(=O)c2cc(C)oc2C)c1 | 1.6 | . | 1514 | -3.5 | . | -2.1
CCN1CCCC1CNC(=O)c1cc2c(-c3ccc(Cl)cc3)nn(C)c2s1 (centres undefined) | 21.6* | . | 1719 | -0.2 | . | 4.4
COc1ccc2[nH]c3c(Cl)ncnc3c2c1 | 0.6 | 1758 | 1577 | 2.2 | 1712 | -0.2
Cc1ccc(/C=C2\SC(N)=NC2=O)s1 | 9.7 | 2150 | 1747 | 6.8 | 1453 | 24.0*
COc1cccc(-c2csc(N3CCN(C(=S)Nc4ccc(Cl)cc4)CC3)n2)c1 | 9.5 | . | 3147* | 12.6 | . | 12.3
O=C(CSc1ncnc2c1oc1ccccc12)Nc1ccccc1C(F)(F)F | 11.3 | 2040 | 1704 | 12.1 | 1851 | 7.3
